Measurements from the supplement of paper PMC6555819.

How the values were obtained:
Assay in all cases: PBM binding z-score (relative to random genomic background probes); higher = stronger binding; sequences stand for … in GC…GCGATTGACAGCGTAGAATGAAGG
[1] = system: PPARg:RXRa DBDmut IVT, anti-RXR (DBD mutation: RXRa K156A/R161A, NR concentration 270 nM, RXRa partner concentration 90 nM)
Summary of the method: (§1)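 Probes were double-stranded and carried 34-nt variable regions with direct-repeat seeds, single-nucleotide variants, half-site ablations and random human genomic background sequences, printed on custom Agilent 4×180K protein-binding microarrays. Arrays were incubated 1 h with ligand-free nuclear receptor dimers in PBS pH 7.4, 2% milk, 0.02% Triton X-100, 1 mM DTT, 0.2 mg/mL BSA and 0.4 mg/ml salmon testes DNA. Antibodies against each partner (one per run) detected binding, and scanned fluorescence was regression-normalized. Binding z-scores use the random background probes as reference.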

[2] = system: PPARg:RXRa IVT, anti-PPARg (NR concentration 270 nM, RXRa partner concentration 90 nM)
Summary of the method: as §1

[3] = system: PPARg DBDmut:RXRa IVT, anti-PPARg (DBD mutation: PPARg1 K132A/R137A, NR concentration 270 nM, RXRa partner concentration 90 nM)
Summary of the method: as §1

[4] = system: PPARg DBDmut IVT, anti-PPARg (DBD mutation: PPARg1 K132A/R137A, NR concentration 270 nM)
Summary of the method: as §1

[5] = system: PPARg homodimer (NR concentration 180 nM)
Summary of the method: as §1

[6] = system: PXR:RXRa (NR concentration 270 nM, RXRa partner concentration 90 nM)
Summary of the method: as §1

[7] = system: PXR homodimer (NR concentration 270 nM)
Summary of the method: as §1

[8] = system: RARa:RXR (NR concentration 270 nM, RXRa partner concentration 90 nM)
Summary of the method: as §1

[9] = system: RARa homodimer (NR concentration 270 nM)
Summary of the method: as §1

[10] = system: RARb:RXRa (NR concentration 270 nM, RXRa partner concentration 90 nM)
Summary of the method: as §1

[11] = system: RARb homodimer (NR concentration 270 nM)
Summary of the method: as §1

[12] = system: RARg:RXRa (NR concentration 270 nM, RXRa partner concentration 90 nM)
Summary of the method: as §1

[13] = system: RARg homodimer (NR concentration 270 nM)
Summary of the method: as §1

[14] = system: RXRa DBDmut IVT, anti-RXR (DBD mutation: RXRa K156A/R161A, NR concentration 90 nM)
Summary of the method: as §1

[15] = system: RXRa homodimer (NR concentration 180 nM)
Summary of the method: as §1

[16] = system: THRa:RXRa (NR concentration 90 nM, RXRa partner concentration 90 nM)
Summary of the method: as §1

[17] = system: THRa homodimer (NR concentration 90 nM)
Summary of the method: as §1

[18] = system: VDR:RXRa (NR concentration 270 nM, RXRa partner concentration 90 nM)
Summary of the method: as §1

[19] = system: VDR homodimer (NR concentration 270 nM)
Summary of the method: as §1

Sequence	PBM binding z-score [1]	PBM binding z-score [2]	PBM binding z-score [3]	PBM binding z-score [4]	PBM binding z-score [5]	PBM binding z-score [6]	PBM binding z-score [7]	PBM binding z-score [8]	PBM binding z-score [9]	PBM binding z-score [10]	PBM binding z-score [11]	PBM binding z-score [12]	PBM binding z-score [13]	PBM binding z-score [14]	PBM binding z-score [15]	PBM binding z-score [16]	PBM binding z-score [17]	PBM binding z-score [18]	PBM binding z-score [19]
CGTCCAAGGTCATAGGAGATCAGTGAAGACAGAT	3.22	3.43	1.2	0.671	2.99	4.44	1.37	4.47	0.926	4.89	3.65	5.88	6.14	4.11	6.2	3.82	2.46	4.3	3.14
CCTACTGGGGCAGAAAGGTTACCATACCATCCGG	3	4	0.246	-0.987	1.63	0.791	-0.188	1.85	0.396	1.87	2.22	1.62	1.59	-1.01	1.56	0.807	-0.439	0.923	-0.187
AATACAGGGTCACTAAGCCAGAGTAGGTACGAAT	3.03	4.56	1.91	0.89	2.06	3.23	0.477	4.15	0.677	4.17	3.03	5.07	4.83	2.77	5.39	3.33	1.13	4.02	2.35
ACTATTAGTTTAGACGAGGGCAACCGATAGGTTG	0.00795	0.402	0.0772	1.14	0.811	1.29	0.902	1.26	1.02	1.25	1.49	0.78	1.15	0.931	0.581	2.5	0.435	0.8	1.65
CGTCAAATTTCAACTAAGGTAACGTAAAGCACGC	0.435	0.656	1.41	1.4	0.372	0.319	0.588	0.981	1.04	0.603	0.545	0.344	0.568	0.715	0.436	2.71	1.89	0.709	0.604
TCTCTTAGTTGATTAGGGCAACCGAAACAGCGGA	2.63	1.67	0.796	1.17	1.28	0.757	0.477	0.892	0.846	1.51	0.99	0.874	0.649	1.47	0.82	0.934	0.61	0.558	0.608
TCGAGTAGGTTAGTCGGGGCATTCGGCCAACATA	1.74	2.04	-1.62	-1.17	0.0341	0.113	0.177	0.065	-0.901	0.58	0.848	-0.0623	0.0417	-0.081	-0.218	0.974	-0.521	2.15	0.124
AGAATGAGGTTAAGATCACGGAAACAGAATACAT	3.1	2.73	1.28	0.711	1.19	1.28	0.346	2.31	0.826	2.24	0.84	2.33	1.81	0.924	2.92	2.47	0.742	1.41	0.686
ATCGAAAGGTCGACGAGGTTAGTATACACCGTTT	0.568	1.88	1.2	0.625	1.24	4.03	2.16	3.97	0.691	3.86	3.1	4.27	4.18	1.45	4.55	3.37	0.478	6.41	2.31
CGAACTAGGTCAGAACAGGACACTGAAGGATGAT	7.14	7.36	1.14	1.38	0.688	0.996	-0.0376	1.24	0.452	2.9	2.12	2.35	3.35	0.629	1.37	4.03	0.473	1.14	0.123
GCTATTATTTGAAAGGGCAACCGAATGATTCTCG	0.681	0.479	0.791	0.619	1.8	0.697	1.02	1.07	2.43	2.09	2.11	1.12	1.27	0.947	1.03	0.568	0.3	0.646	0.995
TAGCCTAGGTCATTCAGGGTCCAGTATAGAAAGC	1.57	2.74	0.533	0.0908	1.38	3.27	0.324	2.84	-0.0201	3.77	3.02	4.74	4.16	2	3.11	4.2	0.899	4.41	2.74
TATCCTAGGTCATGCGGGCCAGTATAGTGTCGGC	3.98	4.97	1.6	1.66	1.75	2.04	0.212	2.76	-0.133	3.9	3.12	4.06	4.98	1.6	3.59	3.43	1.91	3.5	1.29
AGAACGAGGGAAATGAGTTGATAGCACGGGTGGC	-0.231	-0.564	0.432	-0.941	-0.441	-0.411	0.0651	-0.474	-0.0061	-0.45	-0.754	-0.0436	0.0126	-0.228	-0.0737	-0.188	-0.839	0.62	0.141
TCTTGGAGATCAAAGGTTAAGAAAGCCGAAGCCT	1.05	2.18	-0.186	-0.682	0.267	2.44	-0.521	3.89	-0.387	1.9	1.18	2.07	0.819	0.202	4.66	1.4	-0.671	1.57	-0.245
